Several values for one entry are separate records, joined by “and”; a condition that tells them apart may be missing. Equal values may be shown once. Out of some 370,000 compounds screened, about 3,100 (0.84%) were called active. This is one part of a sample in which actives are shown more often than they occur. A number with no mark means an inactive call. Rule as the data show it: active = inhibition above about 9.5%; inactive = the rest.
Biological target: 1-phosphatidylinositol 4,5-bisphosphate phosphodiesterase gamma-1 (Homo sapiens) (UniProt P19174)
Test: blockers of human PLCG1 activity – biochemical, fluorescence, purified enzyme, primary screen (AID 720700)
Details: purified PLC-gamma1, fluorogenic substrate, at 12.2 µM, stronger effect = higher value

Chain of 1-phosphatidylinositol 4,5-bisphosphate phosphodiesterase gamma-1 (Homo sapiens) (P19174 whole entry, looked up): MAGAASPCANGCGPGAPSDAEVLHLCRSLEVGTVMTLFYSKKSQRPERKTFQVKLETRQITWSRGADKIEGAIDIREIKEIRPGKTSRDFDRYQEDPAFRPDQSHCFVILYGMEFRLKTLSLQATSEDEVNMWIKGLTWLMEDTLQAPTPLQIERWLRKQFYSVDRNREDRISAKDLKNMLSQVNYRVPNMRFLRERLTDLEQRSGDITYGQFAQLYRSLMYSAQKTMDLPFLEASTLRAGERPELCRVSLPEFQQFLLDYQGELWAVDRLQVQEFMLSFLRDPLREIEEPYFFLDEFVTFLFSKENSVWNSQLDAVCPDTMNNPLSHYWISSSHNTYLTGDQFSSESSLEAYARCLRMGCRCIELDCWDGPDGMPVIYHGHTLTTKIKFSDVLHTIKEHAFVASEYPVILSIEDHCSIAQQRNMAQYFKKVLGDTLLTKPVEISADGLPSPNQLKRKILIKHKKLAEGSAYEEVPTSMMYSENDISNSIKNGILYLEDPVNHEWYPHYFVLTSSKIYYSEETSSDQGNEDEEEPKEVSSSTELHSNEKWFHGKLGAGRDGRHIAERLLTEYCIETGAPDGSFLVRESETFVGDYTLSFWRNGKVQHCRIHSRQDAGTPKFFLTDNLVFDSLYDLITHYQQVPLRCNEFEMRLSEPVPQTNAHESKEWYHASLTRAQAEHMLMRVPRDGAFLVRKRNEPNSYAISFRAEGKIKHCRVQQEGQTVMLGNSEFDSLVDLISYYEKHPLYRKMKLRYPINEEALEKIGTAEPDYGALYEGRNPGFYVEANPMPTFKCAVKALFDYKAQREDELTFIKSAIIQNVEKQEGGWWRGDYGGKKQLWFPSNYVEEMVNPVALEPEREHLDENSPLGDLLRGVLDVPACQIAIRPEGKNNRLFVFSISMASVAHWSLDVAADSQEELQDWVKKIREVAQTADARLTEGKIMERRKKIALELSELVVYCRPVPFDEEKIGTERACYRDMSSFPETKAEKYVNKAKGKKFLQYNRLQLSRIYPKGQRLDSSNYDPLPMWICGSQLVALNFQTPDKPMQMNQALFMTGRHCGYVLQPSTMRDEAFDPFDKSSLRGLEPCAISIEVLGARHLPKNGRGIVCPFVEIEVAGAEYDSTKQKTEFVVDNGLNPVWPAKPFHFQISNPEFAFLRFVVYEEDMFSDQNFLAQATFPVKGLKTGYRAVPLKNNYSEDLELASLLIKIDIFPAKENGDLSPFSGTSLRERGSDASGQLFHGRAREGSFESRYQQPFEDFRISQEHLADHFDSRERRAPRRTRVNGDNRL

Structure (SMILES)	inhibition
Oc1ccc2c3c1OC1[C@H](O)CC[C@@]4(O)[C@@H](C2)N(CC2CC2)CC[C@]314 (stereo not given in full)	-3.08% and -2.01%
CC(=O)N1CN2CN(C(C)=O)CC(C(=O)c3ccc(Br)cc3)(C2)C1	11.9% (active)
CN(C)CCN(CC1CCCN(Cc2ccccc2F)C1)C(=O)Cc1ccc(F)c(F)c1 (stereo not given)	1.2%
CCOC(=O)C(O)(c1ccc(N)c(OC)c1)C(F)(F)F (stereo not given)	0.45%
COC(=O)C1=C(c2ccc(F)cc2OCc2ccccc2)C[C@@H]2CC[C@H]1N2C(=O)NCc1ccc(Cl)cc1	4.35%
COC(=O)C1=C(c2ccc(-c3ccccc3)c(F)c2)C[C@@H]2CC[C@H]1N2C(=O)NCc1ccc(F)cc1	11.8% (active)
COC(=O)C1=C(c2cccc(OCc3ccccc3)c2)C[C@@H]2CC[C@H]1N2C(=O)NCc1ccc(Br)cc1	0.93%
O=C(NC1CCCCC1)N1Cc2cc(N3CCCCC3)ccc2-n2nncc2C1	-5.89%
CCN(CC)P(=O)(Oc1cccc(C)c1)N(CC)CC	7.26%
Cc1cc(-c2ccc(N)c(C)c2)ccc1N	2.25%

From PubChem BioAssay AID720700 (The Scripps Research Institute Molecular Screening Center, 2013)
